# Source: publication PMC5540273 (PLoS ONE, 2017)
# Tests used:
# Conditions in all cases: concentration: 1 μM, replicates: in singlicate; n = 1
# [1] = system: CAMK1
# [2] = system: CAMK2A
# [3] = system: CAMK2B
# [4] = system: CAMK2D
# [5] = system: CAMK2G
# [6] = system: CAMK4
# [7] = system: CAMKK1
# [8] = system: CAMKK2
# [9] = system: CASK
# [10] = system: T1, CDC2L1
# T1 construct: gene CDK11B
# 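Further: KINOMEscan kinase panel screen.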
Structure (SMILES),%Inh [1],%Inh [2],%Inh [3],%Inh [4],%Inh [5],%Inh [6],%Inh [7],%Inh [8],%Inh [9],%Inh [10]
Cc1cccc(Nc2nc(N[C@H]3CCNC3)ncc2C(N)=O)c1.Cl [GSK2197149],41%,0%,0%,6%,18%,0%,2%,17%,0%,73%
COCCOCCOc1cc2ncc3c4ccc(C#N)cc4[nH]c3c2cc1OC,26%,85%,57%,87%,72%,0%,83%,63%,8%,0%
COc1cc(Nc2ncc3c(C)nc(-c4cc5ccccc5[nH]4)n3n2)cc(OC)c1OC [GW869516],19%,1%,8%,6%,1%,0%,13%,9%,0%,5%
COc1ccc(Nc2nccc(NCCNC(=O)c3cc4ccccc4s3)n2)cc1 [GSK1379896],4%,0%,0%,0%,16%,0%,0%,0%,5%,0%
Nc1ncnc2c1nc(-c1ccccc1)n2-c1ccccc1 [SKF-97293],13%,3%,1%,18%,4%,0%,0%,6%,17%,0%
Cc1ccc(C(=O)Nc2ccc(Nc3ccnc4cc(-c5nccs5)ccc34)cc2O)cc1.Cl [GW494702],13%,0%,0%,0%,14%,0%,3%,6%,4%,0%
NCCCC(NC(=O)c1cc(Br)c(-c2ccnc3[nH]ccc23)s1)c1ccccc1.O=C(O)C(F)(F)F.O=C(O)C(F)(F)F (stereo not shown) [GSK1287544],13%,0%,0%,0%,10%,0%,30%,8%,0%,0%
c1ccc(Oc2ccc(Nc3ccnc4cc(-c5ccc(CNCCN6CCOCC6)o5)ccc34)cc2)nc1 [GW567145],26%,0%,0%,0%,1%,0%,0%,0%,0%,0%
FC(F)(F)c1ccc(/C=C/c2cncnc2Nc2ccc3[nH]c(Cc4ccccc4)nc3c2)cc1 [GW709199],0%,34%,36%,3%,8%,0%,19%,0%,10%,0%
CCn1c(-c2nonc2N)nc2c(C#CC(C)(C)O)nc(OC[C@H](N)c3ccccc3)cc21 [GSK943949],0%,0%,0%,0%,0%,0%,0%,0%,25%,0%
